Results on 13 compounds are retold here after PubChem BioAssay (NCI).

Test systems include SK-MEL-2 melanoma; EKVX NSCLC; SN12C renal; UO-31 renal; TK-10 renal; ACHN renal; CAKI-1 renal; A498 renal; CCRF-CEM leukemia; MOLT-4 leukemia.
What all share (assay): NCI-60 one-dose screen, 48 h (100 = growth as untreated, 0 = no growth, -100 = all killed)
Settings in all cases: 10 µM unless noted

About 83,000 compounds went through this panel and 20% of them were active in at least one assay; those are over-represented in the sample as a whole.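 Activity criterion: percent growth below 10, measured after cells in 96-well plates were exposed to a single compound concentration for 48 hours.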 A number with no mark means an inactive call. The source made the active and inactive calls.

For the compound `C[C@H]1[C@@H](CC(=O)N[C@@H](Cc2coc3ccccc23)B(O)O)O[C@@H]2OC3(C)CC[C@H]4[C@H](C)CC[C@@H]1[C@@]24O3`, the growth in the assay on SK-MEL-2 melanoma was -20.7% (active); with EKVX NSCLC, 28.2%; in the assay with SN12C renal, 6% (active); with UO-31 renal, 12.4%; in the assay on TK-10 renal, 1.76% (active); with ACHN renal, 6.94% (active). In addition, the growth was 15.5% in the assay on CAKI-1 renal, 44.5% in the assay with A498 renal, -0.752% (active) with CCRF-CEM leukemia and 14.2% with MOLT-4 leukemia.
Consider `Cc1cc(N=C(N)c2ccccc2)ccc1OCCCCCCCCn1ccnc1`, for which the growth was -28.2% (active) with SK-MEL-2 melanoma; 20.7% with EKVX NSCLC; 12.7% in the assay on SN12C renal; -30.2% (active) in the assay on UO-31 renal; 32.9% with TK-10 renal; 9.56% (active) in the assay on ACHN renal. In addition, the growth in the assay on CAKI-1 renal was 20.2%; with A498 renal, 64.6%; in the assay on CCRF-CEM leukemia it was 12.3%; in the assay on MOLT-4 leukemia, 14.1%.
Take `N#CC1=C(c2ccco2)Nc2c(c(-c3ccccc3)nn2-c2ccccc2)C12C(=O)Nc1ccc(Br)cc12` (stereo not given): the growth in the assay with SK-MEL-2 melanoma is 87%; in the assay on EKVX NSCLC, 56.2%; in the assay with SN12C renal, 5.11% (active); in the assay on UO-31 renal it was 59.8%; with TK-10 renal it was 65.9%; in the assay on ACHN renal, 49.3%. Further, the growth is 55.9% with CAKI-1 renal, 124% in the assay with A498 renal, 35.5% with CCRF-CEM leukemia and 36.2% in the assay with MOLT-4 leukemia.
Turning to `COc1ccc(NC(=O)CSc2nnc(-c3ccc(-c4nc5ccc(Cl)cc5[nH]4)cc3)o2)cc1`, the growth with SK-MEL-2 melanoma is 39.4%; with EKVX NSCLC it was 23.3%; with SN12C renal, 6.13% (active); in the assay on UO-31 renal, 71.4%; with TK-10 renal, 112%; in the assay on ACHN renal it was 2.97% (active). Further, the growth with CAKI-1 renal is 8.1% (active); in the assay with A498 renal, 60.2%; in the assay with CCRF-CEM leukemia, 54.2%; in the assay with MOLT-4 leukemia, 37.5%.
In the case of `C/C(=N\Nc1ccc(S(N)(=O)=O)cc1)c1cnn(-c2cc(=O)[nH]c3ccc(Br)cc23)c1C`, the growth was 20% with SK-MEL-2 melanoma; 72.1% with EKVX NSCLC; 61.2% with SN12C renal; 54.8% in the assay on UO-31 renal; 146% in the assay with TK-10 renal; 81% with ACHN renal. For the same compound, the growth is 76.7% with CAKI-1 renal, 115% in the assay on A498 renal, 8.23% (active) in the assay on CCRF-CEM leukemia and 18.5% with MOLT-4 leukemia.
As to `COc1ccc(N=Nc2c(N)nn3c(-c4cc5cc(Br)ccc5oc4=O)ccnc23)cc1`, the growth was 29.6% in the assay on SK-MEL-2 melanoma; 34.8% in the assay on EKVX NSCLC; 17.6% with SN12C renal; 8.11% (active) in the assay on UO-31 renal; 62% in the assay with TK-10 renal; -21.2% (active) with ACHN renal. In addition, the growth in the assay with CAKI-1 renal was 12%; in the assay on A498 renal, 36.1%; with CCRF-CEM leukemia it was 96.2%; in the assay with MOLT-4 leukemia, 85.6%.
`Cc1nn(-c2ccccc2)c2nc(C)n(C(=O)N/N=C/c3ccccc3)c(=O)c12`: the growth in the assay with SK-MEL-2 melanoma is 105%; in the assay with EKVX NSCLC, 94.4%; in the assay on SN12C renal, 97.9%; in the assay on UO-31 renal, 74.1%; in the assay on TK-10 renal it was 123%; with ACHN renal, 94.9%. Also, the growth in the assay with CAKI-1 renal was 76.9%; in the assay with A498 renal, 112%; with CCRF-CEM leukemia, 96.3%; in the assay with MOLT-4 leukemia it was 102%.
Take `COc1ccc2[nH]c(O)c(N=Nc3nc(-c4ccc(Br)cc4)cs3)c2c1`: the growth in the assay on SK-MEL-2 melanoma is 21.1%; in the assay with EKVX NSCLC it was 6.08% (active); in the assay with SN12C renal, -46.4% (active); in the assay on UO-31 renal, 0.841% (active); with TK-10 renal it was 33.4%; in the assay with ACHN renal, -64.2% (active). The growth in the assay on CAKI-1 renal was 2.6% (active); with A498 renal it was -78% (active); in the assay on CCRF-CEM leukemia, 14.7%; in the assay on MOLT-4 leukemia, -17.7% (active).
In the case of `Cc1ccc(N=Nc2c(N)nn3c(-c4cc5ccccc5oc4=O)ccnc23)cc1`, the growth with SK-MEL-2 melanoma is 61.5%; in the assay on EKVX NSCLC it was 49.2%; in the assay on SN12C renal, 48.2%; in the assay with UO-31 renal, 53.8%; in the assay on TK-10 renal, 57.9%; with ACHN renal it was 34.9%. Further, the growth in the assay on CAKI-1 renal was 57.1%; in the assay on A498 renal, 150%; in the assay on CCRF-CEM leukemia, 70.2%; with MOLT-4 leukemia it was 39%.
In the case of `CN(C)CCOc1ccc(C(=O)C2[C@H](c3ccc(Cl)cc3)[C@@H](c3ccccc3)NC23C(=O)Nc2ccc(Cl)cc23)cc1` (stereo not given in full), the growth with SK-MEL-2 melanoma is -92.5% (active); in the assay on EKVX NSCLC it was -93.9% (active); with SN12C renal, -94.5% (active); in the assay on UO-31 renal it was -99.7% (active); in the assay with TK-10 renal, -96.7% (active); with ACHN renal it was -100% (active). Further, the growth with CAKI-1 renal was -98.6% (active); in the assay on A498 renal it was -95.9% (active); in the assay on CCRF-CEM leukemia, -65.4% (active); in the assay with MOLT-4 leukemia, -77.4% (active).
For the compound `COc1ccc(-c2cc(-c3ccccc3)c(C#N)c(=O)[nH]2)cc1S(N)(=O)=O`, the growth in the assay on SK-MEL-2 melanoma was 104%; with EKVX NSCLC it was 95.9%; in the assay with SN12C renal, 124%; with UO-31 renal, 89.8%; with TK-10 renal it was 96.8%; in the assay on ACHN renal, 103%. Also, the growth in the assay with CAKI-1 renal was 96.4%; with A498 renal, 91.2%; with CCRF-CEM leukemia, 113%; in the assay on MOLT-4 leukemia it was 136%.
For the compound `COc1ccc(S(=O)(=O)Nc2ccc(-c3ccc4c(c3)NC(=O)/C4=C\c3ccc[nH]3)cc2)cc1OC`, the growth was 46.6% with SK-MEL-2 melanoma; -27.8% (active) in the assay with EKVX NSCLC; -0.885% (active) in the assay with SN12C renal; 54.7% with UO-31 renal; 11.7% in the assay on TK-10 renal; -31.4% (active) in the assay on ACHN renal. Also, the growth was -11% (active) in the assay with CAKI-1 renal, 121% in the assay on A498 renal, 58.6% in the assay on CCRF-CEM leukemia and 49% with MOLT-4 leukemia.
`COc1cc(CNC(=O)C[C@H](C)CCC=C(C)C)ccc1OCc1cn(-c2cccc(C(F)(F)F)c2)nn1`: the growth was 111% with SK-MEL-2 melanoma; 92.1% in the assay on EKVX NSCLC; 27.1% in the assay with SN12C renal; 75.7% in the assay on UO-31 renal; 102% in the assay with TK-10 renal; 77.6% in the assay with ACHN renal. In addition, the growth is 73.6% in the assay with CAKI-1 renal, 91% in the assay on A498 renal, 97.1% in the assay on CCRF-CEM leukemia and 84.8% in the assay on MOLT-4 leukemia.
